In PubChem BioAssay (NCI):
The panel holds about 83,000 compounds, 20% with a hit somewhere; the sample as a whole holds those more often.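 Growth was measured after 48 h exposure to one concentration of compound in 96-well plates. Values under 10 count as active.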 Calls of active or inactive are those of the source.

test system: MDA-MB-468 breast; experiment: NCI-60 one-dose screen, 48 h (100 = growth as untreated, 0 = no growth, -100 = all killed); conditions: 10 µM unless noted

Q: Which growth does the source give for `CCC1=C(c2ccc(OC)cc2)C(C)(C)Oc2c1ccc(O)c2CN1CCCC1` here?
A: The growth was -45.1% (active).

Q: Which growth does the source give for `COc1ccc(C(=O)/C=C/c2cc(-c3cc(OC)c(OC)c(OC)c3)n[nH]2)cc1OC` here?
A: The growth was -94.6% (active).

Q: For `COc1ccc(/C=C2/SC(=O)N(CC(=O)N3CCN(c4cc5c(cc4F)c(=O)c(C(=O)O)cn5C4CC4)CC3)C2=O)cc1`, which growth is on record?
A: Its growth is 108% (inactive).

Q: For `CCOc1cc2ncc(C#N)c(Nc3ccc(F)c(Cl)c3)c2cc1NC(=O)CC1CCSS1` (stereo unspecified), which growth is on record?
A: Its growth is -74.2% (active).

Q: Which growth does the source give for `CC(=O)C1C(=O)C(=O)N(c2ccc(Cl)c(Cl)c2)C1=O` (stereo unspecified) here?
A: The growth was 115% (inactive).

Q: With `COc1cccc(-c2cn3nc(-c4cn(C)c5ccccc45)sc3n2)c1` as the compound, how does the growth read?
A: Its growth is 103% (inactive).

Q: `C=C[C@@H]1C[C@@H]2Cc3c(C)cc(C)cc3N1O2` was tested. Which growth did it give?
A: Its growth is 97.9% (inactive).

Q: How did the growth turn out when `COC(=O)c1cc(=O)nc(N/N=C/c2ccco2)s1` was run?
A: The growth was 61.7% (inactive).

Q: How did the growth turn out when `c1ccc2nc(Cn3c[n+](Cc4ccc5ccccc5n4)c4ccccc43)ccc2c1` was run?
A: Its growth is -19.3% (active).

Q: Which growth does the source give for `O=C(c1ccccc1)N1N=C(c2ccc(-n3ccc(C(F)(F)F)n3)cc2)CC1c1ccc[nH]1` (stereo unspecified) here?
A: The growth was 86% (inactive).

Q: For `O=P([O-])(O)OP(=O)([O-])O.[NH-][C@H]1CCCC[C@@H]1[NH-].[OH-].[OH-].[Pt+4]`, which growth is on record?
A: The growth was 102% (inactive).

Q: How did the growth turn out when `CNC(=O)c1cccnc1` was run?
A: The growth was 106% (inactive).

Q: How did the growth turn out when `c1ccc([P+](CCCc2n(Cc3ccc4ccccc4c3)c3ccccc3[n+]2Cc2ccc3ccccc3c2)(c2ccccc2)c2ccccc2)cc1` was run?
A: The growth was 34.5% (inactive).

Q: How did the growth turn out when `c1ccc(-c2nn(-c3ccccc3)[n+](-c3ccccc3-c3ccccc3)n2)cc1` was run?
A: The growth was -38.6% (active).

Q: With `CCOC(=O)c1cc(C(=O)c2ccc(Cl)cc2)n2ccc(-c3cc[n+](CC(=O)c4ccc(OC)cc4)cc3)cc12` as the compound, how does the growth read?
A: Its growth is 70.7% (inactive).

Q: With `O=C(c1ccccc1)c1cc2ccccc2oc1=O` as the compound, how does the growth read?
A: The growth was 97.3% (inactive).

Q: For `O=C(O)c1cccc([N+](=O)[O-])c1`, which growth is on record?
A: Its growth is 109% (inactive).

Q: How did the growth turn out when `C=CCn1c(C)nc2ccc(Nc3nc(Nc4ccc5nc(C)n(CC=C)c5c4)c4ccccc4n3)cc21` was run?
A: Its growth is -92.8% (active).

Q: `CC[C@]1(O)CC2CN(CCc3c([nH]c4ccccc34)C(C(=O)OC)(c3cc4c(cc3OC)N(C=O)[C@H]3[C@@](O)(C(=O)OC)[C@H](OC(C)=O)[C@]5(CC)[C@@H]6C[C@@H]6CN6CC[C@]43[C@@H]65)C2)C1` (stereo partly specified) was tested. Which growth did it give?
A: The growth was 22.9% (inactive).

Q: With `COC(=O)/C(CCC=C(C)C)=C1\[C@@H](OC(C)=O)C[C@@]2(C)[C@H]1C/C(=N/O)[C@H]1[C@@]3(C)CC/C(=N\O)[C@@H](C)[C@@H]3CC[C@@]12C` as the compound, how does the growth read?
A: Its growth is 96.8% (inactive).

Q: Which growth does the source give for `O=S(=O)(/N=c1/n(-c2ccccc2)nc2n1CCN2C1=NCCN1)c1ccc(-c2ccccc2)cc1` here?
A: Its growth is 94.3% (inactive).

Q: `Cc1nccc2c3ccc(OCc4cn(-c5ccc(Cl)cc5)nn4)cc3n(CCCc3ccccc3)c12` was tested. Which growth did it give?
A: The growth was 10.6% (inactive).

Q: For `CC/C(=C(/c1ccc(O)cc1)c1ccc(OCCN2CCCCC2)cc1)c1ccc(OC)cc1`, which growth is on record?
A: The growth was 60.7% (inactive).

Q: For `c1ccc2cc(Cn3cc[n+](Cc4ccc5ccccc5c4)c3)ccc2c1`, which growth is on record?
A: The growth was -23.7% (active).

Q: Which growth does the source give for `CCN(CC)CCN1CNC(=S)NC1` here?
A: The growth was 99.7% (inactive).

Q: With `Nc1c(Cl)cc(N=Nc2ccccc2)cc1Cl` as the compound, how does the growth read?
A: The growth was -61.3% (active).

Q: How did the growth turn out when `COc1ccc(/C=C2\SC(=O)N(CN3CCN(c4cc5c(cc4F)c(=O)c(C(=O)O)cn5C4CC4)CC3)C2=O)cc1` was run?
A: The growth was 108% (inactive).

Q: How did the growth turn out when `C=CCOc1cccc(/C=C2\SC(=Nc3ccc(O)cc3)NC2=O)c1` was run?
A: Its growth is -7.52% (active).

Q: For `O=C(NO)c1ccc(Cn2c(=O)n(CCc3ccc(O)cc3)c(=O)c3ccccc32)cc1`, which growth is on record?
A: Its growth is 29.8% (inactive).

Q: `CN1CSC(=S)N(Cc2ccccc2)C1` was tested. Which growth did it give?
A: The growth was 7.55% (active).

Q: `O=C1c2cccnc2C(=O)c2c1c(C(=O)OCCCN1CCCCC1)c1ccccn21` was tested. Which growth did it give?
A: Its growth is 31.6% (inactive).

Q: For `COc1ccc(N=Nc2nccs2)c(O)c1`, which growth is on record?
A: The growth was 18.6% (inactive).

Q: Which growth does the source give for `CCN(CC)c1ccc(C(=C2C=CC(=[N+](CC)Cc3cccc(S(=O)(=O)O)c3)C=C2)c2ccc(N(CC)Cc3cccc(S(=O)(=O)O)c3)cc2)cc1` here?
A: Its growth is 12.1% (inactive).

Q: With `COc1ccc(C(O)c2cc3c(N)c(C(=O)Nc4cccc(Br)c4C)sc3nc2C)cc1` (stereo unspecified) as the compound, how does the growth read?
A: The growth was 7.52% (active).

Q: `CCOc1ccc(/C=C/C=N/NC(N)=S)cc1` was tested. Which growth did it give?
A: The growth was 80.2% (inactive).

Q: How did the growth turn out when `CC1OC(n2c3ccccc3c3c4c(c5c6ccccc6[nH]c5c32)C(=O)N(CCN[C@H]2CCC[C@@H]2N)C4=O)CC(O)C1O` (stereo partly specified) was run?
A: Its growth is -20% (active).
